Measurements reported in PubChem BioAssay (NCATS).
Records with an inconclusive call do not appear. Activity calls are given as the source filed them. The call rests on the fitted dose curve; in most records, active means well fitted inhibition curve with a large enough effect; inconclusive means small, poorly fitted or top-dose-only effect; inactive means flat fitted curve, though single readings scatter.

How the values were obtained:
Assay in all cases: qHTS profiling for inhibitors of Plasmodium falciparum proliferation (AID 504749); further: nearly all actives have a fitted effect of over 60% in size
Settings in all cases: P. falciparum in erythrocytes, SYBR Green DNA, 72 h; series mostly up to 28.7 µM
[1] = system: CP305
Procedure, shortened: (§1)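 Parasite proliferation within erythrocytes, 72 h exposure. Endpoint: SYBR Green I fluorescence after overnight lysis at room temperature. Controls: 0.29 uM artemisinin, DMSO.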

[2] = system: CP315
Procedure, shortened: as §1

[3] = system: CP325
Procedure, shortened: as §1

[4] = system: CP329
Procedure, shortened: as §1

[5] = system: CP335
Procedure, shortened: as §1

[6] = system: DFO2036
Procedure, shortened: as §1

[7] = system: DIV14
Procedure, shortened: as §1

[8] = system: DIV17
Procedure, shortened: as §1

[9] = system: DIV30
Procedure, shortened: as §1

[10] = system: Dd2
Procedure, shortened: as §1

[11] = system: ECU
Procedure, shortened: as §1

[12] = system: FAB9
Procedure, shortened: as §1

[13] = system: GB4
Procedure, shortened: as §1

[14] = system: HB3
Procedure, shortened: as §1

[15] = system: ICS
Procedure, shortened: as §1

[16] = system: JCK
Procedure, shortened: as §1

[17] = system: N140
Procedure, shortened: as §1

[18] = system: P93_24
Procedure, shortened: as §1

[19] = system: P94_40
Procedure, shortened: as §1

[20] = system: PAD
Procedure, shortened: as §1

Measured: Potency

COC(=O)CC[C@H](N)C(=O)O
inactive: [1] | [2] | [3] | [4] | [5] | [6] | [7] | [8] | [9] | [10] | [11] | [12] | [13] | [14] | [15] | [16] | [17] | [18] | [19] | [20]

CC(C)O
inactive: [1] | [2] | [3] | [4] | [5] | [6] | [7] | [8] | [9] | [10] | [11] | [12] | [13] | [14] | [15] | [16] | [17] | [18] | [19] | [20]

O=P(O)(O)O
inactive: [1] | [2] | [3] | [4] | [5] | [6] | [7] | [8] | [9] | [10] | [11] | [12] | [13] | [14] | [15] | [16] | [17] | [18] | [19] | [20]

O=C(NNCNNC(=O)c1ccncc1)c1ccncc1
inactive: [1] | [2] | [3] | [4] | [5] | [6] | [7] | [8] | [9] | [10] | [11] | [12] | [13] | [14] | [15] | [16] | [17] | [18] | [19] | [20]

CO[C@H]1C[C@@H]2CC[C@@H](C)[C@@](O)(O2)C(=O)C(=O)N2CCCC[C@H]2C(=O)O[C@H]([C@H](C)C[C@@H]2CC[C@@H](OC(=O)C(C)(CO)CO)[C@H](OC)C2)CC(=O)[C@H](C)/C=C(\C)[C@@H](O)[C@@H](OC)C(=O)[C@H](C)C[C@H](C)/C=C/C=C/C=C/1C
inactive: [1] | [2] | [3] | [4] | [5] | [6] | [7] | [8] | [9] | [10] | [11] | [12] | [13] | [14] | [15] | [16] | [17] | [18] | [19] | [20]

CCOc1ccc(NC(=S)Nc2ccc(OCC)cc2)cc1
inactive: [1] | [2] | [3] | [4] | [5] | [6] | [7] | [8] | [9] | [10] | [11] | [12] | [13] | [14] | [15] | [16] | [17] | [18] | [19] | [20]

CCC(Cc1c(I)cc(I)c(O)c1I)C(=O)O (stereo not given)
inactive: [1] | [2] | [3] | [4] | [5] | [6] | [7] | [8] | [9] | [10] | [11] | [12] | [13] | [14] | [15] | [16] | [17] | [18] | [19] | [20]

O=C(NCCNCC(O)COc1ccc(O)cc1)N1CCOCC1 (stereo not given)
inactive: [1] | [2] | [3] | [4] | [5] | [6] | [7] | [8] | [9] | [10] | [11] | [12] | [13] | [14] | [15] | [16] | [17] | [18] | [19] | [20]

O=C1c2ccccc2C(=O)c2c1ccc(O)c2O
inactive: [1] | [2] | [3] | [4] | [5] | [6] | [7] | [8] | [9] | [10] | [11] | [12] | [13] | [14] | [15] | [16] | [17] | [18] | [19] | [20]
